hcDAF12 agonist: activates DAF-12 receptor from parasite H. contortus. activation, % at 6.8 µM. 1.4% of 370,000 active. AID 652067. HEK293 hcDAF-12 lit1-tk-luc reporter, luminescence; 0% DMSO, 100% Δ7-dafachronic acid;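 active = activation above the mean of all tested compounds plus 3 SD, cut at about 5.5% in these data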;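 also: 100% = response to 3 µM Δ7-dafachronic acid high control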
Wee1 stabilizer: inhibitors of human Wee1 degradation; HeLa Luc-Wee1K328M stability, luciferase luminescence; 100% = proteasome inhibitor MG132 effect; 1.2% of 220,000 active; reporter increase, % at 5 µM;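 active = activation above the mean of all tested compounds plus 3 SD, set per screening run, cut at about 8.8% in these data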;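 also: cells exposed to compound for 20 h before luminescence read; 0% = DMSO alone and 100% = MG132 at 30 µM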
DAX1 inh-1: blocks DAX1 repression of SF-1 activated StAR promoter; HEK293T StAR-luciferase reporter, SF-1/DAX-1 repression relief; inhibition, % at 6.8 µM; 1.1% of 370,000 active; AID 652010;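 active = inhibition above the mean over all tested compounds plus 3 SD, cut at about 3.6% in these data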;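 also: 0% = DAX-1 cells with DMSO and 100% = cells lacking DAX-1 with DMSO; higher inhibition means more luminescence from relief of DAX-1 repression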
ssDAF12 agonist: S. stercoralis DAF-12 activation, primary screen. HEK293 ssDAF-12/GRIP1 lit1-tk-luc reporter, luminescence; % of 3 µM dafachronic acid response. activation, % at 6.8 µM. 1% of 370,000 active. AID 652126;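 active = activation above the mean over all tested compounds plus 3 SD, cut at about 0.9% in these data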;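 also: 0% = DMSO-only wells and 100% = 3 µM delta7-dafachronic acid wells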
hgDAF-12 ag: agonists of H. glycines DAF-12 nuclear receptor | HEK293 GAL4-hgDAF12 UAS-luciferase reporter, agonist luminescence; normalized to butyrate control | activation, % at 6.8 µM | 1.8% of 370,000 active;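 active = activation above a cutoff set at the mean of all screened compounds plus 3 SD, cut at about 10% in these data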;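 also: 0% = DMSO wells and 100% = sodium butyrate wells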
DAX1 inh-2: NR0B1 (DAX1) inhibition; P51843; HEK293 Gal4-DAX1 luciferase reporter, luminescence; inhibition, % at 6.75 µM; 0.99% of 340,000 active;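 active = inhibition above the mean over all tested compounds plus 3 SD, cut at about 4.2% in these data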;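 also: 0% = DAX1-transfected cells with DMSO and 100% = empty-vector control cells with DMSO; inhibition shows as a rise in luminescence from relieved DAX1 repression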
Target sequence (P51843 207-470 limits assumed): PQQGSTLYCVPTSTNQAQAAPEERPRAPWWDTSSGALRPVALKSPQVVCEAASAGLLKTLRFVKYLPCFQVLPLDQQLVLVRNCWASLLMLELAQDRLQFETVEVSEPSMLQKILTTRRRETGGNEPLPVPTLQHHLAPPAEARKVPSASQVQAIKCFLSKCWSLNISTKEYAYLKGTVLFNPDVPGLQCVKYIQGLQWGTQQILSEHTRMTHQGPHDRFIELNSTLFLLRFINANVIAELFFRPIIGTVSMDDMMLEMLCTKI
Wee1 degr conf: human Wee1 degradation inhibition, confirmation; 4% of 1,100 active; HeLa Luc-Wee1K328M degradation, luminescence; vehicle 0%, proteasome-blocked wells 100%; shares compounds with Wee1 stabilizer; activation, % at 5 µM; in the data active = activation above about 8.9%
Numbers without * were called inactive; / = not tested or not shown. Only some compounds are listed: those with a hit (about 4.6% of all), similar ones and a draw of the others.

SMILES	hcDAF12 agonist	Wee1 stabilizer	DAX1 inh-1	ssDAF12 agonist	hgDAF-12 ag	DAX1 inh-2	Wee1 degr conf
CCc1cc(C(=O)Nc2ccc(OC)nc2)sc1C	1.5	/	2.3	0.1	7.0	-0.3	/
COc1cccc(/C=N/NC(=O)CN(C2=NS(=O)(=O)c3ccccc32)c2ccccc2)c1	-1.9	12.4*	-0.1	-1.9	-0.7	0.6	-0.2
CC(C)NC(=O)c1ccccc1NC(=O)C(C)Oc1ccccc1 (configuration not stated)	-1.5	-0.8	-0.9	-2.1	-3.1	1.4	/
CCN1C(=O)c2cccc3c(NC(=O)c4ccc(S(=O)(=O)N(C)C)cc4)ccc1c23	0.1	11.3*	-1.6	0.0	-1.6	0.1	5.0
CN(Cc1nc(-c2cnccn2)no1)CC(O)c1ccccc1 (configuration not stated)	-0.5	12.4*	0.8	-1.9	-3.2	-0.5	2.8
O=C(COc1ccc(Br)cc1Cl)NC(=O)NC1CCCC1	1.7	/	2.0	0.1	10.2	0.7	/
Cc1ccc(C2NC(=O)Cc3ccccc32)cc1 (configuration not stated)	-0.9	13.5*	0.3	-1.0	-1.4	-0.4	1.2
CN(CCc1ccccn1)C(=S)Nc1ccc(Cl)c(Cl)c1	-1.8	15.1*	-0.3	-1.0	0.7	-0.5	2.9
Cc1ccc(NC(=O)NCc2c(C)nn(C)c2C)cc1Cl	1.4	17.7*	4.3*	-0.8	12.9*	0.5	4.3
O=c1[nH]c2ccccc2cc1-c1nnn(-c2ccc(Cl)c(Cl)c2)n1	4.3	/	0.2	0.1	1.7	-0.1	/
COC(=O)[C@]12CCCCC=C1N(Cc1ccc(Cl)cc1Cl)C(=O)[C@H](CC(=O)N1CCN(C(=O)c3ccco3)CC1)C2	-1.3	/	-1.4	-1.2	-3.1	/	/
Cc1ccc(-n2ncc(C#N)c2N)cc1	0.0	11.2*	0.0	-0.2	-2.5	3.2	0.5
Clc1ccc(/C=C\c2nccc3c2[nH]c2ccccc23)cc1	5.7*	11.7*	1.1	0.0	9.2	1.1	0.8
COC(=O)[C@]1(C)N[C@H](CN(C)C(=O)C2CCCCC2)[C@@H]2C(=O)N(C)C(=O)[C@@H]21	1.1	/	-0.2	-1.2	0.2	0.2	/
Cc1ccccc1NC(=O)c1cc(C(=O)c2cc(Cl)ccc2O)cn(-c2ccccc2C)c1=O	-3.9	13.9*	-2.5	-2.5	-6.2	-2.2	0.1
Cc1cc(-c2nn(-c3ccccc3F)cc2CN(C)CC(O)CO)c(C)s1 (configuration not stated)	0.0	12.9*	-0.6	-0.8	1.0	0.0	2.5
Cc1ccc(C(C(=O)NCc2ccco2)N(C(=O)CNC(=O)c2cccs2)c2c(C)cc(C)cc2C)cc1 (configuration not stated)	-1.1	11.5*	0.1	-1.7	-3.5	1.1	0.4
COC(=O)c1ccccc1NC(=O)C(C)Oc1ccccc1 (configuration not stated)	-4.2	16.5*	0.0	-1.0	0.1	0.7	2.1
O=C(CN1C(=O)c2ccccc2C1=O)NC(Cc1ccccc1)C(=O)O (configuration not stated)	1.4	/	-1.1	-0.8	-2.1	1.8	/
Cc1ccccc1CC(=O)N1CCC(CCC(=O)NC2CC2)CC1	0.7	/	0.6	-0.8	-0.9	0.1	/
Cc1cc(C)n(-c2cccc(Cl)c2C#N)n1	-1.4	13.0*	1.1	-2.3	-1.0	-1.1	-4.1
NNC(=O)c1oc2nc(-c3ccccc3)cc(-c3ccccc3)c2c1N	-0.8	/	-0.7	-1.4	0.7	0.9	/
C[C@H](O)[C@@H](C(=O)N1CCN(C(=O)OC(C)(C)C)CC1)n1cc(CCCCNC(=O)OC(C)(C)C)nn1	0.1	22.2*	0.1	-1.5	-0.6	-1.2	-0.1
CCC(C)c1ccc2oc(-c3ccc(NC(=O)c4ncn[nH]4)cc3)nc2c1 (configuration not stated)	-1.2	1.7	-0.1	-1.3	-1.0	1.3	/
Cc1ccc(C(=O)N2CCc3ccccc32)cc1NC(=O)c1ccco1	-2.0	0.2	0.6	-1.0	-2.0	-0.1	/
SMILES	hcDAF12 agonist	Wee1 stabilizer	DAX1 inh-1	ssDAF12 agonist	hgDAF-12 ag	DAX1 inh-2	Wee1 degr conf
CCn1c(Cc2cccs2)nnc1SCC(=O)Nc1ccc(Cl)cc1C	-0.1	/	-2.6	-1.5	1.7	/	/
CC1(C(=O)NS(=O)(=O)c2cccc(C#N)c2)CCN1C(=O)c1cccc2ccccc12 (configuration not stated)	2.5	/	-0.3	-1.1	1.7	/	/
COc1ccc(C(C)C)cc1S(=O)(=O)n1ccnc1C	-0.3	12.8*	0.1	-1.6	-0.9	-0.1	0.8
CCOC(=O)c1ccc(-n2c(=O)[nH]c3ccccc3c2=O)cc1	-1.1	1.2	0.6	-1.3	0.0	-0.7	/
C#CCOCCOCCOCCNc1nc(N2CCN(C(=O)Cn3cc(CCO)nn3)CC2)nc(N2CCN(C(=O)[C@H](Cc3ccc(O)cc3)n3cc(CCO)nn3)CC2)n1	-0.7	/	0.0	-1.3	-1.1	0.0	/
O=C(NCCN1CCOCC1)C1CCC(=O)N1Cc1ccc(F)cc1 (configuration not stated)	0.5	10.9*	-1.2	-1.1	-0.6	1.1	4.7
CCOc1ccc(Cn2ccnc2)cc1[N+](=O)[O-]	-2.4	16.0*	0.2	-0.8	0.5	-0.2	-0.4
COc1ccccc1C(=O)NC1CCCCN(Cc2ccc(C)cc2)C1=O (configuration not stated)	0.7	/	-0.6	-1.1	1.4	/	/
CCc1ccc(OC2(C)CCN(Cc3ccc(SC)cc3)C2)cc1 (configuration not stated)	0.2	/	-0.6	-1.4	-0.6	/	/
Cc1nn(Cc2cccc(F)c2)c(C)c1NC(=O)c1ccc(COc2ccccc2Cl)cc1	-4.1	0.2	-1.4	-2.5	-5.5	-2.8	/
CCN(CC)CCSc1nc2ccccc2c(=S)n1-c1ccccc1	1.2	13.2*	-0.8	-1.6	-2.5	/	0.5
CCCCCNC(=O)C(c1cc2ccccc2o1)n1c(=O)c(-c2ccccc2)nc2ccccc21 (configuration not stated)	2.8	/	-0.4	0.4	1.0	/	/
COc1ccc(C(=O)NCCCn2ccnc2)cc1[N+](=O)[O-]	1.3	18.3*	-0.2	-0.7	0.3	1.0	-0.6
Cc1ccc(-n2nnc3c(=O)n(CC(=O)N4CCOCC4)cnc32)cc1	1.1	11.8*	0.4	-0.5	-1.5	0.0	0.2
CC(=O)c1ccc(OCC(=O)c2cc(C)n(-c3ccc4c(c3)OCO4)c2C)cc1	-1.3	15.4*	-0.2	-1.7	-1.3	-1.5	0.5
CC(C)(C)c1ccc(C2(C)NC(=O)N(CC(=O)Nc3ccc4c(c3)OCO4)C2=O)cc1 (configuration not stated)	-1.8	14.1*	-0.7	-1.4	-2.3	0.9	3.0
COc1ccc(OCC(O)Cn2c(=N)n(CCN3CCCCC3)c3ccccc32)cc1 (configuration not stated)	-0.4	14.3*	0.1	-0.5	-1.6	-0.3	-2.6
COc1cc(-c2cc(=O)c3c(O)cc(O)cc3o2)cc(OC)c1OC	-1.7	/	-0.9	-1.8	-4.3	/	/
COc1ccc(CN2CCN(c3ccccc3OC)CC2)cc1OC	-0.9	/	-0.5	-1.6	0.8	0.6	/
COC(=O)c1ccccc1N=Nc1c(N)[nH][nH]c1=O	-1.2	17.9*	0.4	-1.7	-4.6	0.0	1.0

High-throughput results deposited in PubChem by The Scripps Research Institute Molecular Screening Center.
